System: Vero E6 infected with SARS-CoV-2
Assay: inhibition of SARS-CoV-2 cytopathic effect; higher = more antiviral protection, active = above 15
Details: 48 h

Measured: inhibition of SARS-CoV-2 cytopathic effect

CC(C)(N)c1cc(C(=O)N[C@@H]2CCc3ccc(Oc4ccnc5c4CCC(=O)N5)cc3C2)cc(C(F)(F)F)c1
inactive: 1 nM 0.3% | 8.33 nM 1.69% | 100 nM 1.9% | 833.33 nM -3.12% | 10000 nM -8.56%

Nc1nccc(-c2ccc3noc(-c4ccc(Cl)cc4)c3c2)n1 [PIM-1-Inhibitor-2]
inactive: 1 nM 0.72% | 8.33 nM -0.19% | 100 nM 3.66% | 833.33 nM 0.83% | 10000 nM 0.56%

NS(=O)(=O)c1nn2cc(-c3ccccc3)nc2s1
inactive: 1 nM 8.11% | 8.33 nM 1.76% | 100 nM 0.85% | 833.33 nM 0.07% | 10000 nM 0.7%

COc1ccc(C(=O)N2CCCC2=O)cc1 [aniracetam]
inactive: 1 nM 0.63% | 8.33 nM 0.43% | 100 nM 0.75% | 833.33 nM 0.1% | 10000 nM 0.6%

CCCCCn1cc(C(=O)NC23CC4CC(CC(C4)C2)C3)c(=O)c2cc(-c3ccccc3)ccc21
inactive: 1 nM -3.48% | 8.33 nM -3% | 100 nM -0.96% | 833.33 nM -1.94% | 10000 nM -5.93%

Nc1nccc(-c2c(-c3ccc(F)cc3)ncn2C2CCCCC2)n1
inactive: 1 nM 3.7% | 8.33 nM 3.92% | 100 nM -2.24% | 833.33 nM -0.2% | 10000 nM 1.35%

COc1ccc(CN(C(=O)[C@@H](N)Cc2c(C)cc(C(N)=O)cc2C)[C@@H](C)c2ncc(-c3ccccc3)[nH]2)cc1C(=O)O [eluxadoline]
inactive: 1 nM 2.78% | 8.33 nM 1.84% | 100 nM 0.96% | 833.33 nM 1.03% | 10000 nM 1.03%

— the supplement of paper PMC13380429
